# Laboratory results published in ChEMBL document CHEMBL2218924, “A broad activity screen in support of a chemogenomic map for kinase signalling research and drug discovery” (Biochem J, 2013).
# Biological target: Insulin-like growth factor 1 receptor (Homo sapiens) (UniProt P08069)
# Details: at 1 µM
# Chain of Insulin-like growth factor 1 receptor (Homo sapiens) (P08069 31-736 limits assumed): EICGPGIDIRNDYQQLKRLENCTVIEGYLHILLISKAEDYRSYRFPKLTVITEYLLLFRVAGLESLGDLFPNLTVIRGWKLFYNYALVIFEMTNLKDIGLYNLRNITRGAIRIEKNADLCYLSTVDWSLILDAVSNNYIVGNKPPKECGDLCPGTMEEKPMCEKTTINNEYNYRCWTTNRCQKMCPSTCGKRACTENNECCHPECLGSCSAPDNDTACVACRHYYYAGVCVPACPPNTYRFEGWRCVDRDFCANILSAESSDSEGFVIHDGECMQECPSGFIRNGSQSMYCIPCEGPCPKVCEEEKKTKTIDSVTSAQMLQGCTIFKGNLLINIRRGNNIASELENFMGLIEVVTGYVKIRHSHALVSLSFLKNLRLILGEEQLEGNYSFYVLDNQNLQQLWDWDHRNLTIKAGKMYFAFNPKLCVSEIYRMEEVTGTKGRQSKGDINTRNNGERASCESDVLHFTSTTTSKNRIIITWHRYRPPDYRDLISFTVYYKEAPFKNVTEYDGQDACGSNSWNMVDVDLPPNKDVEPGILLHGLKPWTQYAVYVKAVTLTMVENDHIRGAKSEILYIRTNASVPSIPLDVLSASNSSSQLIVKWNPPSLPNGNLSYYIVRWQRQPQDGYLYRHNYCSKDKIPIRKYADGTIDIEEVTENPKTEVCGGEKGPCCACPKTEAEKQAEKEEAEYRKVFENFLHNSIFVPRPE
# Chain of Insulin-like growth factor 1 receptor (Homo sapiens) (P08069 741-1367 limits assumed): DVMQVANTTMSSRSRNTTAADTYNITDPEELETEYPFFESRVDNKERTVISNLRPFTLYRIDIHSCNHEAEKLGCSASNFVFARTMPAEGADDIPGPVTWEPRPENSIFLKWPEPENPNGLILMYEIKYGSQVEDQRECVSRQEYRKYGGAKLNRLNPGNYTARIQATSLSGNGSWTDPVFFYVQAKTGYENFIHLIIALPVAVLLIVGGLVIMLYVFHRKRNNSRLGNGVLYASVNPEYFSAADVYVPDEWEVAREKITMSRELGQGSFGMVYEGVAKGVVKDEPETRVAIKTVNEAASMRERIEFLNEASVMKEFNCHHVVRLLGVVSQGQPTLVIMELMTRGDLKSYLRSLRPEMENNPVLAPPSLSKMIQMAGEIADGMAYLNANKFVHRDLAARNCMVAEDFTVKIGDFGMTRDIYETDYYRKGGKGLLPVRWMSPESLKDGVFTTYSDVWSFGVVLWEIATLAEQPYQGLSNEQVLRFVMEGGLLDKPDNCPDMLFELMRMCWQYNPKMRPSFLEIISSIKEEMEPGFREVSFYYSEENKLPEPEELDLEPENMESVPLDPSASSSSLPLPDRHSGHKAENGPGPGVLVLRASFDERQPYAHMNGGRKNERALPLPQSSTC
row,SMILES,residual activity [%]
1,O=C(Nc1cccc(Nc2cc(Nc3cccc(C(F)(F)F)c3)ncn2)c1)C1CC1,141
2,COc1ccc(CNc2nc(N(CCO)CCO)nc3c2ncn3C(C)C)cc1,90
3,O=c1cc(-c2cccc3c2Sc2ccccc2S3)oc(N2CCOCC2)c1,100
4,COc1ccc(S(=O)(=O)N(CCO)c2ccccc2CN(C)C/C=C/c2ccc(Cl)cc2)cc1,121
5,Cn1cnc2cc3c(Nc4cccc(Br)c4)ncnc3cc21,145
6,NC(=O)c1ccc2[nH]c(-c3ccc(Oc4ccc(Cl)cc4)cc3)nc2c1,140
7,CCC(=O)Nc1ccc2ncnc(Nc3cccc(Br)c3)c2c1,132
8,CN(C)c1ccc(/C=C2\C(=O)Nc3ccccc32)cc1,146
9,Nc1ccc2ncnc(NCCc3ccc(Oc4ccccc4)cc3)c2c1,138
10,O=Nc1c(-c2c(O)[nH]c3ccccc23)[nH]c2ccccc12,37
11,CO[C@H]1C[C@@H]2CC[C@@H](C)[C@@](O)(O2)C(=O)C(=O)N2CCCC[C@H]2C(=O)O[C@H]([C@H](C)C[C@@H]2CC[C@@H](O)[C@H](OC)C2)CC(=O)[C@H](C)/C=C(\C)[C@@H](O)[C@@H](OC)C(=O)[C@H](C)C[C@H](C)/C=C/C=C/C=C/1C,123
12,Cc1nc2cc3nc(-c4cccs4)cnc3cc2n1C,141
13,COc1ccc(C(=O)Nc2sc3c(c2C(N)=O)CCCC3)cc1OC,115
14,O=C1Nc2ccccc2/C1=C1/Nc2ccccc2/C1=N\OCCC(O)CO (stereo not given),25
15,c1ccc(-c2n[nH]cc2-c2ccnc3ccccc23)nc1,131
16,COc1cccc(-c2cc(=O)c3ccccc3o2)c1N,91
17,O=C1NC(=O)/C(=C/c2ccc3c(c2)OC(F)(F)O3)S1,98
18,Oc1ccc(Nc2nc(-c3ccc(Cl)cc3)cs2)cc1,120

row,SMILES,residual activity [%]
1,Oc1ccc(-c2nc(-c3ccc(F)cc3)c(-c3ccncc3)[nH]2)cc1,113
2,Cn1nc2c3c(cccc31)C(=O)c1ccccc1-2,111
3,O=C1NC(=O)c2c1c1c3ccccc3[nH]c1c1[nH]c3cc(Br)ccc3c21,87
4,COc1cc2ncnc(Nc3ccc(O)c(Br)c3)c2cc1OC,71
5,N#C/C(=C(\N)Sc1ccc(N)cc1)c1ccccc1C(F)(F)F,99
6,O=C1Nc2cc(Br)ccc2/C1=C1/Nc2ccccc2/C1=N\O,112
7,O=C(O)c1ccc2c3c1cccc3c(=O)n1c3ccccc3nc21,68
8,Cc1ccc(S(=O)(=O)/C=C/C#N)cc1,75
9,CNc1cc2c(Nc3cccc(Br)c3)ncnc2cn1,118
10,O=c1c2ccccc2[nH]c(=S)n1CCN1CCC(=C(c2ccc(F)cc2)c2ccc(F)cc2)CC1,119
11,Oc1c2ccccc2c2c3c(cccc13)N=N2,91
12,Cc1cc2ncc(-c3ccccc3)nc2cc1C,131
13,O=C1c2ccccc2-[n+]2ccc3c([nH]c4ccccc43)c21,59
14,CC(C)n1cnc2/c(=N/c3cccc(Cl)c3)nc(NCCO)[nH]c21,103
15,O=C1NC(=O)/C(=C\c2ccc3nccnc3c2)S1,147
16,Nc1n[nH]c2nnc(-c3c(-c4ccccc4)nn4ccccc34)cc12,85
17,Cn1cc(/C=C2\C(=O)Nc3ccc(S(N)(=O)=O)cc32)c2ccccc21,118

# Biological target: Insulin-like growth factor 1 receptor (Homo sapiens) (UniProt P08069)
# Details: at 10 µM
row,SMILES,residual activity [%]
1,O=C(Nc1cccc(Nc2cc(Nc3cccc(C(F)(F)F)c3)ncn2)c1)C1CC1,115
2,COc1ccc(CNc2nc(N(CCO)CCO)nc3c2ncn3C(C)C)cc1,129
3,O=c1cc(-c2cccc3c2Sc2ccccc2S3)oc(N2CCOCC2)c1,113
4,COc1ccc(S(=O)(=O)N(CCO)c2ccccc2CN(C)C/C=C/c2ccc(Cl)cc2)cc1,114
5,Cn1cnc2cc3c(Nc4cccc(Br)c4)ncnc3cc21,103
6,NC(=O)c1ccc2[nH]c(-c3ccc(Oc4ccc(Cl)cc4)cc3)nc2c1,98
7,CCC(=O)Nc1ccc2ncnc(Nc3cccc(Br)c3)c2c1,116
8,CN(C)c1ccc(/C=C2\C(=O)Nc3ccccc32)cc1,139
9,Nc1ccc2ncnc(NCCc3ccc(Oc4ccccc4)cc3)c2c1,114
10,O=Nc1c(-c2c(O)[nH]c3ccccc23)[nH]c2ccccc12,26
11,CO[C@H]1C[C@@H]2CC[C@@H](C)[C@@](O)(O2)C(=O)C(=O)N2CCCC[C@H]2C(=O)O[C@H]([C@H](C)C[C@@H]2CC[C@@H](O)[C@H](OC)C2)CC(=O)[C@H](C)/C=C(\C)[C@@H](O)[C@@H](OC)C(=O)[C@H](C)C[C@H](C)/C=C/C=C/C=C/1C,112
12,Cc1nc2cc3nc(-c4cccs4)cnc3cc2n1C,61
13,COc1ccc(C(=O)Nc2sc3c(c2C(N)=O)CCCC3)cc1OC,74
14,O=C1Nc2ccccc2/C1=C1/Nc2ccccc2/C1=N\OCCC(O)CO (stereo not given),2
15,c1ccc(-c2n[nH]cc2-c2ccnc3ccccc23)nc1,133
16,COc1cccc(-c2cc(=O)c3ccccc3o2)c1N,127
17,O=C1NC(=O)/C(=C/c2ccc3c(c2)OC(F)(F)O3)S1,130
18,Oc1ccc(Nc2nc(-c3ccc(Cl)cc3)cs2)cc1,101

row,SMILES,residual activity [%]
1,Oc1ccc(-c2nc(-c3ccc(F)cc3)c(-c3ccncc3)[nH]2)cc1,141
2,Cn1nc2c3c(cccc31)C(=O)c1ccccc1-2,106
3,O=C1NC(=O)c2c1c1c3ccccc3[nH]c1c1[nH]c3cc(Br)ccc3c21,91
4,COc1cc2ncnc(Nc3ccc(O)c(Br)c3)c2cc1OC,73
5,N#C/C(=C(\N)Sc1ccc(N)cc1)c1ccccc1C(F)(F)F,123
6,O=C1Nc2cc(Br)ccc2/C1=C1/Nc2ccccc2/C1=N\O,127
7,O=C(O)c1ccc2c3c1cccc3c(=O)n1c3ccccc3nc21,74
8,Cc1ccc(S(=O)(=O)/C=C/C#N)cc1,107
9,CNc1cc2c(Nc3cccc(Br)c3)ncnc2cn1,109
10,O=c1c2ccccc2[nH]c(=S)n1CCN1CCC(=C(c2ccc(F)cc2)c2ccc(F)cc2)CC1,104
11,Oc1c2ccccc2c2c3c(cccc13)N=N2,105
12,Cc1cc2ncc(-c3ccccc3)nc2cc1C,144
13,O=C1c2ccccc2-[n+]2ccc3c([nH]c4ccccc43)c21,67
14,CC(C)n1cnc2/c(=N/c3cccc(Cl)c3)nc(NCCO)[nH]c21,105
15,O=C1NC(=O)/C(=C\c2ccc3nccnc3c2)S1,114
16,Nc1n[nH]c2nnc(-c3c(-c4ccccc4)nn4ccccc34)cc12,78
17,Cn1cc(/C=C2\C(=O)Nc3ccc(S(N)(=O)=O)cc32)c2ccccc21,114
